Source: the supplement of paper PMC10849652
The full data set covers some 8,800 targets. This sample favours those with a hit. About 0.5% of all pairs of compound and target were hits.

Tests used:
Assay in all cases: log2 fold change, soluble protein after heating vs DMSO (PISA); higher = thermal stabilisation; K562 lysate, 10 uM; active = over 0.2 and 3.5 SD of the protein, either way, in both replicates (recomputed)
lapatinib = compound: CS(=O)(=O)CCNCc1ccc(-c2ccc3ncnc(Nc4ccc(OCc5cccc(F)c5)c(Cl)c4)c3c2)o1 [lapatinib]
In short: (§1)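 Soluble protein was defined as the supernatant remaining after 21,000xg for 90 min, following pooling of heated aliquots and adjustment to 0.5% NP-40 at 4°C. Before that, crude K562 extract at 1 mg/mL protein in PBS pH 7.4 with 1 mM MgCl2 was treated with 10 μM compound for 30 min and heated for 3 min across 48°C-58°C. Quantification used TMTpro 16plex LC-MS/MS with channel sums equalised, and values are log-two fold changes in thermal stability relative to solvent controls from duplicates.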

pictilisib = compound: CS(=O)(=O)N1CCN(Cc2cc3nc(-c4cccc5[nH]ncc45)nc(N4CCOCC4)c3s2)CC1 [pictilisib]
In short: as §1

[1] = compound: C[C@H](C1=CC=C(C=C1)C(=O)NC2=C3C=CNC3=NC=C2)N
In short: as §1

duvelisib = compound: C[C@H](Nc1ncnc2nc[nH]c12)c1cc2cccc(Cl)c2c(=O)n1-c1ccccc1 [duvelisib]
In short: as §1

gandotinib = compound: Cc1cc(Nc2cc(CN3CCOCC3)c3nc(C)c(Cc4ccc(Cl)cc4F)n3n2)n[nH]1 [gandotinib]
In short: as §1

tozasertib = compound: Cc1cc(Nc2cc(N3CCN(C)CC3)nc(Sc3ccc(NC(=O)C4CC4)cc3)n2)n[nH]1 [tozasertib]
In short: as §1

bafetinib = compound: Cc1ccc(NC(=O)c2ccc(CN3CC[C@H](N(C)C)C3)c(C(F)(F)F)c2)cc1Nc1nccc(-c2cncnc2)n1 [bafetinib]
In short: as §1

[2] = compound: Cc1cccc(CC(=O)N2CCc3c2ccc(-c2cn(C)c4ncnc(N)c24)c3F)n1
In short: as §1

dasatinib = compound: Cc1nc(Nc2ncc(C(=O)Nc3c(C)cccc3Cl)s2)cc(N2CCN(CCO)CC2)n1 [dasatinib]
In short: as §1

[3] = compound: Cn1cc(-c2ccc3c(c2)CCN3C(=O)Cc2cccc(C(F)(F)F)c2)c2c(N)ncnc21
In short: as §1

[4] = compound: NC(=O)c1cnc(N[C@@H]2CCCC[C@@H]2N)nc1Nc1cccc(-n2nccn2)c1
In short: as §1

[5] = compound: NC1(c2ccc(-c3nc4ccn5c(=O)[nH]nc5c4cc3-c3ccccc3)cc2)CCC1
In short: as §1

crizotinib = compound: C[C@@H](Oc1cc(-c2cnn(C3CCNCC3)c2)cnc1N)c1c(Cl)ccc(F)c1Cl [crizotinib]
In short: as §1

doramapimod = compound: Cc1ccc(-n2nc(C(C)(C)C)cc2NC(=O)Nc2ccc(OCCN3CCOCC3)c3ccccc23)cc1 [doramapimod]
In short: as §1

nilotinib = compound: Cc1cn(-c2cc(NC(=O)c3ccc(C)c(Nc4nccc(-c5cccnc5)n4)c3)cc(C(F)(F)F)c2)cn1 [nilotinib]
In short: as §1

[6] = compound: Cc1nc(Nc2n[nH]c3c2CN(C(=O)N[C@H](CN(C)C)c2ccccc2)C3(C)C)c2sccc2n1
In short: as §1

[7] = compound: Cc1ncc(-c2ccnc(Nc3ccc(S(C)(=O)=O)cc3)n2)n1C(C)C
In short: as §1

quisinostat = compound: Cn1cc(CNCC2CCN(c3ncc(C(=O)NO)cn3)CC2)c2ccccc21 [quisinostat]
In short: as §1

tipifarnib = compound: Cn1cncc1[C@@](N)(c1ccc(Cl)cc1)c1ccc2c(c1)c(-c1cccc(Cl)c1)cc(=O)n2C [tipifarnib]
In short: as §1

[8] = compound: NC(=O)Nc1cc(-c2cccc(F)c2)sc1C(=O)N[C@H]1CCCNC1
In short: as §1

Measured: log2 fold change

FLT4 (UniProt P35916)
Chain of UniProt P35916 (P35916 whole entry, looked up): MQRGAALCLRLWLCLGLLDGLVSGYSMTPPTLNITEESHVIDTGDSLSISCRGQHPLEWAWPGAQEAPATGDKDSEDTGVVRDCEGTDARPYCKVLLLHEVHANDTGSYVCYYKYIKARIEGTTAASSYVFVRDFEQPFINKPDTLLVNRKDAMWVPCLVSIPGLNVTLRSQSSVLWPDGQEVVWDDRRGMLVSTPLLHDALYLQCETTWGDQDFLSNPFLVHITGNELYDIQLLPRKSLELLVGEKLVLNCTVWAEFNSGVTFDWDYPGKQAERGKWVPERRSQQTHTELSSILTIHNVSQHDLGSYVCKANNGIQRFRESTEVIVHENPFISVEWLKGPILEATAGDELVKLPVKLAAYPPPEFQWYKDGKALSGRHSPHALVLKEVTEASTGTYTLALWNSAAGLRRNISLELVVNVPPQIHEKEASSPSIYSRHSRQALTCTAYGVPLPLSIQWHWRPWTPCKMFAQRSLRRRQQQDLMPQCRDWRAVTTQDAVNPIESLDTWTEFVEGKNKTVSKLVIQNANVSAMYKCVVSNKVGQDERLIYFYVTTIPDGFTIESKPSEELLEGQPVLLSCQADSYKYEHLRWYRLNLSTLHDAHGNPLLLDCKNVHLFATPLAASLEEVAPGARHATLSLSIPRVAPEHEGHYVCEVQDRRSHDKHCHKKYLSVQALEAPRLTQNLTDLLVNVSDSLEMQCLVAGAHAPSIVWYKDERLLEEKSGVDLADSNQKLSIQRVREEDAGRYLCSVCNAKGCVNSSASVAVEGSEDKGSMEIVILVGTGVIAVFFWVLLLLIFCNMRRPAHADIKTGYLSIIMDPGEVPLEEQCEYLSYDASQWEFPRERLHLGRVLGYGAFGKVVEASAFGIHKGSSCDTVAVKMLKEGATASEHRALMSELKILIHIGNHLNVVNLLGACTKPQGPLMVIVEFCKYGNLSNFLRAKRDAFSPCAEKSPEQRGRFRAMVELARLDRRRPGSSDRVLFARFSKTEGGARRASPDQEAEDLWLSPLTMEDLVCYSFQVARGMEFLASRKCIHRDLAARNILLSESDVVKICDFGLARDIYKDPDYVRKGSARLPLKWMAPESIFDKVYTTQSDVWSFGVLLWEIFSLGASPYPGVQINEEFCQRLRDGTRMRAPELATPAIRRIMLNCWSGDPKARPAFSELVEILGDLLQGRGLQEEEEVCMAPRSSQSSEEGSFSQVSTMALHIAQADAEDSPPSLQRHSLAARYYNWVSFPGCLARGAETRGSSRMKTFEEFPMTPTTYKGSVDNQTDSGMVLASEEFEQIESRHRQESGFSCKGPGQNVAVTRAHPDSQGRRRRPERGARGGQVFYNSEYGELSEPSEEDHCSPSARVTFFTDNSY
inactive: lapatinib -0.007 | pictilisib 0.057 | [1] -0.173 | duvelisib 0.026 | gandotinib 0.019 | tozasertib -0.056 | bafetinib -0.035 | [2] -0.041 | dasatinib -0.202 | [3] 0.013 | [4] 0.162 | [5] 0.106

GAA (UniProt P10253)
inactive: lapatinib 0.083 | pictilisib 0.034 | crizotinib -0.098 | [1] -0.018 | gandotinib 0.04 | tozasertib -0.027 | doramapimod -0.099 | bafetinib 0.081 | [2] -0.04 | nilotinib 0.058 | [6] 0.115 | [7] 0.267 | quisinostat 0.024 | tipifarnib -0.336 | [8] 0.007 | [4] -0.014 | [5] -0.003

EIF2B5, A0A3B3ITK8
inactive: lapatinib -0.108 | nilotinib -0.455 | [6] 0.16 | [7] -0.134 | tipifarnib 0.313 | [4] -0.054

FBXO45 (UniProt P0C2W1)
Chain of UniProt P0C2W1 (P0C2W1 whole entry, looked up): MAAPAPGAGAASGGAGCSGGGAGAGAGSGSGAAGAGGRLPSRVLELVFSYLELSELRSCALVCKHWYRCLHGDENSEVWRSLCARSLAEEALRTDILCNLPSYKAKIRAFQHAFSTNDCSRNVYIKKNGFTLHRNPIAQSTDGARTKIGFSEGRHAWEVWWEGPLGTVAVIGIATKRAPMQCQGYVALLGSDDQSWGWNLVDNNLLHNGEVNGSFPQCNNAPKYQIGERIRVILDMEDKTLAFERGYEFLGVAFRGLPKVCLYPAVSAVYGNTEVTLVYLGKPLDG
inactive: lapatinib -0.067 | pictilisib -0.034 | crizotinib -0.123 | [1] -0.081 | gandotinib -0.031 | tozasertib 0.115 | doramapimod 0.017 | bafetinib -0.272 | [2] 0.091 | nilotinib 0.025 | [6] 0.028 | [7] -0.088 | quisinostat -0.006 | tipifarnib -0.011 | [8] 0.008 | [4] 0.147 | [5] -0.002

EIF2AK3 (UniProt Q9NZJ5)
Chain of UniProt Q9NZJ5 (Q9NZJ5 whole entry, looked up): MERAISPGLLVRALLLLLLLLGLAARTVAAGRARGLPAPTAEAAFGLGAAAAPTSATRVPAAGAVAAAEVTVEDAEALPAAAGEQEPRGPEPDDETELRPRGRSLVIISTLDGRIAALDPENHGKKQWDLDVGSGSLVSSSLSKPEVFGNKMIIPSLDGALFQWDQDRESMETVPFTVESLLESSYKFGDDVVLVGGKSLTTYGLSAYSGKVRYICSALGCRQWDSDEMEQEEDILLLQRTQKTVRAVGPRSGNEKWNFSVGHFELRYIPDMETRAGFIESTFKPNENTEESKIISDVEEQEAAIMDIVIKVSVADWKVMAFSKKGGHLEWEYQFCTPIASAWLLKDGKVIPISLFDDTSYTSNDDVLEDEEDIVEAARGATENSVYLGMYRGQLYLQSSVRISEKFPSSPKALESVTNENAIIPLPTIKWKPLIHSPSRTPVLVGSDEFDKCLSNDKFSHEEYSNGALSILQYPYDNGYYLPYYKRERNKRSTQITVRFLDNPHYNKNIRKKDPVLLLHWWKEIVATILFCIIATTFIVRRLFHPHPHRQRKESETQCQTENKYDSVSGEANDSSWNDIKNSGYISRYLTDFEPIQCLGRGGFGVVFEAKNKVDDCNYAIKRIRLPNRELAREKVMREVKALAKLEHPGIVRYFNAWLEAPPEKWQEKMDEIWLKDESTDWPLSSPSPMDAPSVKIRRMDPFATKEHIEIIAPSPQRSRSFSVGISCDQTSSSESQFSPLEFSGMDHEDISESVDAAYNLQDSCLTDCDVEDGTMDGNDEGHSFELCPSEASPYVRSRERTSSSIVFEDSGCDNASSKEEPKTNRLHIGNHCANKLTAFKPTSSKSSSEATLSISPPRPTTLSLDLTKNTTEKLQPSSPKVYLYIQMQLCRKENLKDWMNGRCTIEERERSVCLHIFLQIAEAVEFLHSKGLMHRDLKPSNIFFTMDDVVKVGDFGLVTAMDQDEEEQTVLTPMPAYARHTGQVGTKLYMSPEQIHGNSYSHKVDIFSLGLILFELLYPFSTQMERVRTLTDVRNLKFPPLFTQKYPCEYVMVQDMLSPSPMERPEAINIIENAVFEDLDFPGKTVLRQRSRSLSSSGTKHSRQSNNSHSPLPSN
inactive: lapatinib 0.3 | [1] -0.051 | duvelisib -0.122 | gandotinib -0.212 | nilotinib 0.124 | [6] 0.012 | dasatinib -0.385 | [7] -0.001 | [3] 0.269 | tipifarnib -0.088 | [4] 0.104 | [5] -0.166
active: [2] 1.48

EPB41 isoform 4 (UniProt P11171)
inactive: lapatinib 0.014 | crizotinib -0.038 | [1] 0.012 | gandotinib -0.004 | doramapimod 0.046 | [2] -0.024 | nilotinib 0.124 | [6] 0.044 | [7] -0.165 | quisinostat -0.077 | tipifarnib 0.036 | [8] 0.053 | [4] 0.089 | [5] -0.096

FOXJ2 (UniProt Q9P0K8)
inactive: pictilisib 0.043 | [1] -0.037 | duvelisib 0.039 | gandotinib 0.044 | tozasertib 0.127 | bafetinib -0.224 | [2] 0.056 | nilotinib 0.033 | [6] 0.29 | dasatinib 0.056 | [7] 0.077 | [3] 0.018 | tipifarnib -0.293 | [5] -0.111

FAM204A (UniProt Q9H8W3)
Chain of UniProt Q9H8W3 (Q9H8W3 whole entry, looked up): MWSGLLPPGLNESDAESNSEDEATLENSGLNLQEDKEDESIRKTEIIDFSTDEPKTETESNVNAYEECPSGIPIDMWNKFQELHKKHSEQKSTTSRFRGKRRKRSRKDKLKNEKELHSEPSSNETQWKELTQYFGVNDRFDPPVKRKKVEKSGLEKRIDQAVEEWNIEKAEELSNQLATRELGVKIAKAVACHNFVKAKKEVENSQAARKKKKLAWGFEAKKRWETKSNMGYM
inactive: crizotinib -0.053 | [1] 0.412 | gandotinib 0.045 | doramapimod 0.154 | [2] -0.077 | quisinostat -0.129 | [8] 0.069 | [5] 0.098

GC isoform 3 (UniProt P02774)
inactive: crizotinib 0.029 | [1] 0.173 | duvelisib 0.133 | gandotinib -0.025 | tozasertib -0.004 | doramapimod -0.081 | [2] -0.075 | dasatinib 0.044 | [3] -0.114 | quisinostat 0.175 | [8] -0.076

FNDC3A (UniProt Q9Y2H6)
active: [1] -0.808
inactive: crizotinib 0.036 | gandotinib 0.42 | doramapimod 0.143 | [2] 0.126 | nilotinib -0.057 | [6] -0.125 | [7] -0.293 | quisinostat -0.247 | tipifarnib -0.064 | [8] 0.059 | [5] -0.03

FAT1 (UniProt Q14517)
inactive: lapatinib -0.129 | crizotinib -0.109 | [1] 0.079 | gandotinib 0.027 | tozasertib -0.139 | doramapimod 0.475 | [2] 0.072 | [8] -0.105 | [4] -0.017 | [5] -0.071
active: quisinostat 0.572

GAPVD1 (UniProt Q14C86)
inactive: lapatinib 0.03 | pictilisib -0.138 | bafetinib 0.014 | [4] -0.023

DUSP22 isoform 2 (UniProt Q9NRW4)
Chain of UniProt Q9NRW4 (Q9NRW4 whole entry, looked up): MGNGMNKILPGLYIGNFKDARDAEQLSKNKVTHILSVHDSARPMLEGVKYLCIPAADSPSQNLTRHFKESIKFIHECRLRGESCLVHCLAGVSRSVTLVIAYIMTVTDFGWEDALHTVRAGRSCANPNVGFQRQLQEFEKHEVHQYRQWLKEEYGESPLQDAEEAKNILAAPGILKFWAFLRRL
inactive: lapatinib 0.031 | pictilisib -0.082 | [1] -0.058 | duvelisib 0.038 | gandotinib 0.03 | bafetinib 0.018 | [2] 0.037 | nilotinib -0.039 | [6] -0.073 | dasatinib -0.022 | [7] 0.064 | [3] -0.001 | tipifarnib 0.038 | [4] 0.036 | [5] 0.109

GART (UniProt C9JZG2)
inactive: lapatinib -0.131 | pictilisib 0.019 | crizotinib -0.245 | [1] -0.371 | gandotinib 0.02 | tozasertib 0.037 | doramapimod 0.166 | bafetinib 0.026 | [2] 0.19 | nilotinib -0.085 | [6] -0.033 | [7] 0.042 | quisinostat -0.373 | tipifarnib -0.101 | [8] -0.02 | [4] 0.139

ESRRB isoform 1 (UniProt O95718)
inactive: pictilisib 0.05 | [1] 0.438 | gandotinib -0.437 | bafetinib 0.028 | [2] -0.308 | [5] 0.182

DTL (UniProt Q9NZJ0)
inactive: pictilisib -0.026 | crizotinib -0.035 | [1] 0.059 | duvelisib 0.174 | gandotinib -0.053 | doramapimod 0.064 | bafetinib -0.099 | [2] 0.006 | nilotinib 0.005 | [6] -0.022 | dasatinib 0.044 | [7] -0.052 | [3] 0.066 | tipifarnib 0.036 | [8] 0.025 | [5] 0.048
active: quisinostat -0.227

EIF3I (UniProt Q5TFK1)
inactive: lapatinib -0.063 | [1] 0.137 | gandotinib 0.052 | [2] 0.112 | nilotinib 0.108 | [6] -0.239 | [7] -0.035 | tipifarnib -0.511 | [4] 0.387

FAM53B (UniProt Q14153)
inactive: pictilisib 0.02 | crizotinib -0.03 | [1] -0.032 | duvelisib 0.079 | gandotinib 0.037 | tozasertib 0.024 | doramapimod 0.169 | bafetinib -0.023 | [2] 0.083 | nilotinib 0.015 | [6] 0.013 | dasatinib 0.036 | [7] 0.004 | [3] 0.14 | quisinostat -0.078 | tipifarnib -0.013 | [8] 0.093 | [5] 0.042

ERG28 (UniProt Q9UKR5)
Chain of UniProt Q9UKR5 (Q9UKR5 whole entry, looked up): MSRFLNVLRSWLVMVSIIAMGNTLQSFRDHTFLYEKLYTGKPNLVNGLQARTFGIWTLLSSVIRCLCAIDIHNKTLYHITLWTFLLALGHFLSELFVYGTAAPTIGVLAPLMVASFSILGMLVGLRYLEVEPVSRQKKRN
inactive: lapatinib 0.008 | pictilisib 0.049 | duvelisib 0.014 | gandotinib -0.349 | tozasertib -0.11 | bafetinib 0.041 | [2] -0.392 | dasatinib 0.029 | [3] 0.059 | [4] -0.015
active: [1] 0.593

EIF2B4 (UniProt Q9UI10)
Chain of UniProt Q9UI10 (Q9UI10 whole entry, looked up): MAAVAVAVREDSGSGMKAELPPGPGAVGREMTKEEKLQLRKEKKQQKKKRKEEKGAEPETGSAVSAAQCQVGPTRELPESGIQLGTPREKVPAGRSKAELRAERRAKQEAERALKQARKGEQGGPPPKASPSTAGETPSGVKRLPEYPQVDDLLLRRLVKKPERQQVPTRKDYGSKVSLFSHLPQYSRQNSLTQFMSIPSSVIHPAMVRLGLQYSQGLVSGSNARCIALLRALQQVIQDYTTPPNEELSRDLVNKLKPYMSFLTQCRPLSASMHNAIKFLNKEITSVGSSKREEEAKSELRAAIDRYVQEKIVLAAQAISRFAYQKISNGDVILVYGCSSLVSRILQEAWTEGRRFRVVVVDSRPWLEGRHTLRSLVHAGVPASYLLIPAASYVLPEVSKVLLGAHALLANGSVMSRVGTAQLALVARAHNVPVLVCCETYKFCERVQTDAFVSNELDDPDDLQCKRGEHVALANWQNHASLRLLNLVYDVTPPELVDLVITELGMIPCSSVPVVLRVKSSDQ
inactive: lapatinib -0.003 | pictilisib 0.038 | crizotinib -0.057 | duvelisib -0.032 | doramapimod -0.019 | bafetinib -0.04 | nilotinib 0.053 | [6] -0.005 | dasatinib 0.014 | [7] 0.033 | [3] -0.022 | quisinostat 0.02 | tipifarnib 0.016 | [8] 0.022 | [4] 0.039 | [5] -0.021
active: tozasertib -0.314

FAM76B (UniProt Q5HYJ3)
Chain of UniProt Q5HYJ3 (Q5HYJ3 whole entry, looked up): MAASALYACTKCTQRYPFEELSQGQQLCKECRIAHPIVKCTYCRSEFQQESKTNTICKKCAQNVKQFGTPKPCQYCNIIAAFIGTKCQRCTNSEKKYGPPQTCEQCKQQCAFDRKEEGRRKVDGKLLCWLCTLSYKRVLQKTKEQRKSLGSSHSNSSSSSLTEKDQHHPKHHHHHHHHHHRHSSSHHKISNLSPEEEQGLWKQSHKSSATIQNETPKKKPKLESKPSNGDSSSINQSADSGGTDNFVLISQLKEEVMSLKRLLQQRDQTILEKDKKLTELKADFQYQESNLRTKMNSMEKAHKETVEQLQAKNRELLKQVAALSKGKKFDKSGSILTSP
active: [2] 0.269
inactive: lapatinib -0.049 | crizotinib 0.028 | [1] -0.19 | duvelisib -0.02 | gandotinib 0.023 | tozasertib -0.021 | doramapimod -0.016 | nilotinib -0.044 | [6] 0.019 | dasatinib 0.093 | [7] -0.004 | [3] 0.005 | quisinostat -0.028 | tipifarnib -0.019 | [8] -0.032 | [4] -0.026 | [5] -0.07

DST isoform 3 (UniProt Q03001)
active: [1] 1.39
inactive: pictilisib 0.049 | gandotinib -0.243 | tozasertib -0.056 | bafetinib -0.118 | [2] -0.224 | [5] -0.071

EPB41, A0A2R8Y783
inactive: lapatinib -0.063 | pictilisib 0.04 | [1] 0.121 | duvelisib -0.089 | gandotinib -0.066 | tozasertib 0.061 | bafetinib 0.04 | [2] -0.006 | dasatinib 0.028 | [3] -0.11 | [4] -0.108

EVI5L isoform 2 (UniProt Q96CN4)
Chain of UniProt Q96CN4 (Q96CN4 whole entry, looked up): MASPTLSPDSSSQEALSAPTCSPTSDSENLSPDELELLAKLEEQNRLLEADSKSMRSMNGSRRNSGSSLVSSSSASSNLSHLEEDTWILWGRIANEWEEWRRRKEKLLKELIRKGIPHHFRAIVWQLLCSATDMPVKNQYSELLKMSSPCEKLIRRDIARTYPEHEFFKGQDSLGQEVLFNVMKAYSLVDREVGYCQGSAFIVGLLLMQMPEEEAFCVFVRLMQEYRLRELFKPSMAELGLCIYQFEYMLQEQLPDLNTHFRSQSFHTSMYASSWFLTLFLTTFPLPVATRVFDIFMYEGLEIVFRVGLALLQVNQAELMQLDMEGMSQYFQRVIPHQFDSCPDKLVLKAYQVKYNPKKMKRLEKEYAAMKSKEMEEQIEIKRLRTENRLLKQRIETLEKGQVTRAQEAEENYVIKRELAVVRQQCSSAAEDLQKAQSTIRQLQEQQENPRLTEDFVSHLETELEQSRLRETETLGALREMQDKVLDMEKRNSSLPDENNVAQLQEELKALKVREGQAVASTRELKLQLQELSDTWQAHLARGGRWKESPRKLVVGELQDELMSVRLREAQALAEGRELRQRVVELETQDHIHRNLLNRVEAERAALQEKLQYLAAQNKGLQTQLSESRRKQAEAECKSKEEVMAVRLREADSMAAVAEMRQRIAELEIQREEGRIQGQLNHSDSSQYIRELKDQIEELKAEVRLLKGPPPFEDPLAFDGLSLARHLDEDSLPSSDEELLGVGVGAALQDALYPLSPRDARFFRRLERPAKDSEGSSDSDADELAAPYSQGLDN
inactive: [1] 0.022 | gandotinib 0.062 | [2] 0.049

DYRK1A isoform 2 (UniProt Q13627)
inactive: pictilisib -0.166 | crizotinib -0.071 | [1] -0.171 | gandotinib 0.014 | doramapimod 0.092 | bafetinib 0.145 | [2] 0.034 | quisinostat -0.095 | [8] 0.139 | [5] -0.047

FMNL2 isoform 3 (UniProt Q96PY5)
inactive: lapatinib -0.077 | crizotinib -0.17 | duvelisib -0.085 | doramapimod 0.091 | nilotinib -0.1 | [6] -0.087 | dasatinib 0.101 | [7] -0.018 | [3] -0.028 | quisinostat -0.1 | tipifarnib -0.012 | [8] -0.047 | [4] 0.002 | [5] -0.021
